Screening data (PubChem BioAssay)
Hits are enriched below; roughly 4.1% of the tested compounds scored in any of these assays.
Peg3 promoter: reduces Peg3 promoter-driven luciferase expression in HeLa; HeLa PEG-Prom luciferase reporter, luminescence, overnight; AID 588405; 360,000 compounds, 1.7% hits; inhibition, % at 20 µM;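 active = inhibition of at least 50% at 20 µM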
TROY NFkB inh: TROY signaling inhibition | Q293 LMP1-TROYcd NF-kB luciferase reporter, 4 h | inhibition, % at 10 µM | 360,000 compounds, 0.98% hits | AID 1347056;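 active = compounds whose plate-normalised and pattern-corrected inhibition of the luciferase reporter signal at the single screening dose is 50% or more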
TWEAK Fn14 block: blocks TWEAK-Fn14 interaction in a reporter cell assay. inhibition, % at 10 µM. TWEAK-stimulated Fn14 reporter cells, luciferase luminescence, 8 h. 360,000 compounds, 2% hits. AID 1159606; in the data active = inhibition above about 50%
EBV LMP1 NFkB: reduces LMP1-driven NF-kappaB luciferase signal. LMP1-induced NF-kappaB luciferase reporter cells, luminescence. inhibition, % at 12.5 µM. 350,000 compounds, 0.69% hits; in the data active = inhibition above about 41%; inconclusive = no clear call, values can overlap the other calls;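 also: 0% = neutral control wells and 100% = reference inhibitor control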
Shn3 inh set2: reduces Shn3 3'UTR luciferase signal in osteoblasts; 360,000 compounds, 0.52% hits; inhibition, % at 12.5 µM; Clone20 osteoblast Shn3 3'UTR firefly luciferase, 24 h;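 active = mean inhibition of at least 75% with every replicate also reaching 75%; inconclusive = mean inhibition at least 75% but some replicate below; inactive = mean inhibition below 75%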;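 also: 0% = median of neutral control wells and 100% = pilot-screen positive control compound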
MITF TRPM1 inh: reduces MITF-dependent TRPM1 promoter luciferase signal. SK-MEL-5 TRPM1 promoter luciferase, 24 h. inhibition, % at 12.5 µM. 330,000 compounds, 0.83% hits. AID 488899;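 active = mean inhibition across replicates of 60% or more, whatever share of single replicates reaches that level; inconclusive = some that reach 60%, reason not given; inactive = mean inhibition across replicates below 60%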
The depositor's hits bear a star; ? = inconclusive; . = no result given.

SMILES	Peg3 promoter	TROY NFkB inh	TWEAK Fn14 block	EBV LMP1 NFkB	Shn3 inh set2	MITF TRPM1 inh
COc1ccc(/C=N/Nc2snc(SC)c2C#N)cc1OC	-269	-26	-1	-10	-34	-87
CN(C)CCCN(C(=O)/C=C/c1cccs1)c1nc2c(F)cccc2s1	106*	5	20	-4	-18	54
CCOc1ccc(S(=O)(=O)N2CCCCC2)cc1NC(=O)CN1C(=O)NC(C)(C2CC2)C1=O (configuration not stated)	9	1	18	3	13	6
COc1cc(/C=N\NC(=O)c2ccc(C)nc2)ccc1OC(=O)c1cccc(F)c1	-29	15	72*	0	-20	-7
CC/C(=C\C1CCCCC1)C(NP(=O)(c1ccccc1)c1ccccc1)c1ccccc1 (configuration not stated)	59*	12	8	-1	-14	19
CC(C)C[C@H]1CNC(=S)N1C[C@H]1CCCN1C[C@H](Cc1ccccc1)N1C[C@H](Cc2ccc(O)cc2)N(CC2CCCCCC2)C1=S	99*	-2	12	.	7	.
CSCCC(NS(=O)(=O)c1ccc(Cl)cc1)C(=O)OCC(=O)c1c(C)[nH]c2ccccc12 (configuration not stated)	49	82*	62*	-3	20	-8
CN(C)c1ccc(CC(=O)c2nc3ccccc3s2)cc1	-137	76*	78*	-10	-27	-7
O=C(CCN1C(=O)c2ccc([N+](=O)[O-])cc2C1=O)Nc1ccccc1C(=O)O	13	-4	0	-1	7	10
CC(=O)c1cccc(NC(=O)c2cccc3c(-c4cnn(C)c4)coc23)c1	58*	-2	26	.	11	.
Cc1cc(NC(=O)COC(=O)C2CCN(S(=O)(=O)c3c(Cl)cccc3Cl)CC2)no1	13	.	92*	-5	5	-3
Fc1cccc(Cl)c1CNc1ccc(N2CCCC2)cc1	-16	17	57*	-5	30	24
Cc1ccc(C(C)C)cc1S(=O)(=O)NCc1ccccn1	18	-4	-1	5	7	-7
N/C(=N\S(=O)(=O)c1cc(C(F)(F)F)cc(C(F)(F)F)c1)c1ccc(Cl)cc1	33	60*	17	8	27	12
O=C(COc1cc(Cl)c(Cl)cc1Cl)Nn1cnnc1	2	12	5	-3	3	1
CCOC(=O)c1c(C)[nH]c(C(=O)NNC(=O)c2ccccc2)c1C	-145	-25	53*	8	-51	-7
Cc1ccc(C)c(OCCCNCc2ccccc2)c1	-7	-18	-5	1	5	7
Oc1[nH]c2ccccc2c1N=Nc1c(F)c(F)c(Cl)c(F)c1F	-36	-37	1	69*	-20	.
Cc1ccccc1C(=O)NCC(C)NC(=O)c1ccccc1C (configuration not stated)	8	-2	-1	1	-12	8
C[C@@H](NCCCn1ccc(NC(=O)OCc2ccccc2)nc1=O)c1cccc2ccccc12	71*	2	6	-1	-16	-16
O=C(COc1ccccc1/C=C1\SC(=O)NC1=O)Nc1ccccc1	7	10	10	4	3	-1
Cn1c(/N=C/c2ccc3c(c2)OCO3)nc2ccccc21	4	-13	6	-4	2	0
COc1ccccc1C(=O)NCCC(=O)Nc1ncccc1O	17	14	4	-1	8	10
COc1ccc2c(c1OC)C(=O)O[C@@H]2[C@H]1c2c(cc3c(c2OC)OCO3)CCN1C	-1	-1	-2	-2	1	-11
CCOC(=O)C1CCN(C(=O)COc2cc(C)c(Br)cc2C)CC1	1	.	91*	8	13	1
SMILES	Peg3 promoter	TROY NFkB inh	TWEAK Fn14 block	EBV LMP1 NFkB	Shn3 inh set2	MITF TRPM1 inh
Oc1ccc(C[C@H]2CNCCN2CCc2cccc3ccccc23)cc1	-3	5	8	1	9	-4
S=c1[nH]nc(-c2ccco2)n1/N=C/c1ccc(Cl)cc1	10	-3	8	2	1	8
CCN(CC)c1ccc(NC(=O)CCS(=O)(=O)c2ccc(Br)cc2)c(C)c1	15	-9	2	2	18	6
COc1cccc(COCC(O)Cn2cnc3cc(C)c(C)cc32)c1 (configuration not stated)	7	11	2	11	14	-9
CCOc1ccc(CN(C)CC(O)COC(c2ccc(OC)cc2)c2ccc(OC)cc2)cc1 (configuration not stated)	50*	-37	-12	-7	31	-5
C=CCNC(=S)/N=c1/ccccn1CCC	10	4	-12	-6	35	5
O=C(C[C@H]1C/C=C\CC[C@H](Cc2ccc(F)cc2)C(=O)O[C@@H](c2ccccc2)CNC1=O)N[C@@H](CO)Cc1ccccc1	66*	4	32	5	26	1
COc1ccc(C(CCN2CCCC(C)C2)c2c(OC)cc(OC)c3c(C)cc(=O)oc23)cc1 (configuration not stated)	-24	-14	3	-11	-14	-5
CCCCCc1cc(=O)oc2c(C(CCN3CCCC(C)C3)c3ccc4c(c3)OCO4)c(OC)cc(OC)c12 (configuration not stated)	98*	-3	43	0	-28	10
COc1ccccc1N(CC(=O)NC1CCCCC1)C(=O)CCC(=O)Nc1ccccn1	0	9	-15	-7	12	2
O=C(CCSc1ccccc1)Nc1nc2c(s1)COc1ccccc1-2	54*	26	-22	-28	0	32
N#CC1(NC(=O)CSc2nnc(C3CC3)n2N)CCCCC1	-4	-9	25	-20	-9	.
Cc1ccc(C(c2c(NC(=O)c3ccco3)sc(C)c2C)N2CCOCC2)cc1 (configuration not stated)	42	38	70*	-6	39	.
Cc1ccccc1C(=O)N1CCN(c2ccc(NC(=O)c3ccc4c(c3)OCCO4)cc2)CC1	25	46	73*	43*	86*	70*
Cc1nnc(SCC(=O)Nc2ccc([N+](=O)[O-])cc2)n1C	5	2	-23	-4	-24	-2
COc1ccc(-c2cc(C#N)nc(Cl)n2)cc1	39	80*	30	3	8	66*
CC(NC(=O)C(=O)N1CCOCC1)C(c1cccs1)N1CCN(c2ccccc2F)CC1 (configuration not stated)	3	7	-11	11	-10	8
COc1cc(/C=N/NC(N)=S)ccc1OC(=O)c1ccc(C)cc1	-24	9	8	-7	-8	4
CCCCCN=Cc1c(C)[nH]n(-c2nc3ccccc3s2)c1=O	39	39	87*	51*	-5	20
O=C(Cc1c(F)cccc1Cl)Nc1ccc(S(=O)(=O)N2CCOCC2)cc1	5	-11	-9	1	-23	2
CCC(=O)OCCNc1cc(SCCC(=O)OC)c2nonc2c1[N+](=O)[O-]	30	27	2	3	19	-7
